# From PubChem BioAssay
# Calls of active or inactive are those of the source.
# Legend:
# [1] = E. coli DRC41 culture turbidity changes, primary screen, E. coli filamentation inducer project, strain DRC41, OD650, 48 h (AID 1152);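 further: E. coli MC1000 strain DRC41 lacking acrAB efflux pump and sulA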; conditions: E. coli DRC41 (acrAB sulA), higher = more signal, called active from +8 up or from −8 down
# [2] = small-molecule binders of probe aLefty1, primary screen, biochemical, small-molecule microarray, 635/667 nm fluorescence (AID 1153); conditions: higher = more signal;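 further: score merges spot fluorescence with signal-to-noise ratio from the scanned slide images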
# [3] = PSAC antagonists in infected red cells, primary screen, cell-based, P. falciparum Indochina, OD700, 1 h (AID 1154); conditions: P. falciparum Indochina infected RBC osmotic lysis, higher = more signal, called active from +8 up or from −8 down
# [4] = PSAC antagonists in infected red cells, primary screen, cell-based, P. falciparum Indochina, OD700, 2 h (AID 1155);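 further: lysis reports solute entry through the parasite surface anion channel PSAC; channel blockers reduce lysis of infected cells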; conditions: P. falciparum Indochina infected erythrocytes, osmotic lysis OD700; higher = more signal, called active from +8 up or from −8 down
# [5] = osmotic lysis modulators in infected erythrocytes, primary screen, PSAC antagonist project, cell-based, P. falciparum Indochina, OD700, 3 h (AID 1156); conditions: higher = more signal, called active from +8 up or from −8 down
# [6] = PSAC antagonists in infected red cells, primary screen, cell-based, P. falciparum Indochina, OD700, 18 h (AID 1157); conditions: P. falciparum Indochina infected erythrocytes, osmotic lysis OD700, 18 h; higher = more signal, called active from +8 up or from −8 down
# [7] = modulators of S6 phosphorylation in cells, primary screen, cell-based, A549, cytoblot, luminescence, serum-stimulated (AID 1158); conditions: A549 phospho-S6 cytoblot, 5 h, higher = more signal;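 further: serum-stimulated A549 lung adenocarcinoma cells; signal is phosphorylated S6 detected by cytoblot immunostaining with HRP secondary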
# [8] = target: NADPH oxidase 2 (Homo sapiens) (UniProt P04839); test: NOX2-dependent H2O2 signal modulators, primary screen, NOX inhibitor project, cell-based, HEK293-NOX2, PMA-stimulated, Amplex Red fluorescence (AID 1159); conditions: 45 min, higher = more signal, called active from +8 up or from −8 down; further: test concentration not given here
# [9] = target: NADPH oxidase 4 (Homo sapiens) (UniProt Q9NPH5); test: NOX4-dependent H2O2 signal modulators, primary screen, NOX inhibitor project, cell-based, HEK293-NOX4, tetracycline-induced, Amplex Red fluorescence (AID 1160); conditions: 45 min, higher = more signal, called active from +8 up or from −8 down
# [10] = target: NADPH oxidase 5 (Homo sapiens) (UniProt Q96PH1); test: NOX5-dependent H2O2 signal modulators, primary screen, NOX inhibitor project, cell-based, HEK293-NOX5, Amplex Red fluorescence (AID 1161); conditions: HEK293-NOX5, ionomycin, 45 min, higher = more signal
# [11] = A549 cell viability effects, profiling panel, calcein-AM fluorescence, 48 h, basal (AID 1162); conditions: higher = more signal; further: test concentration not given here
# [12] = adipocyte viability effects, profiling panel, cell-based, 3T3-L1 adipocytes, calcein-AM fluorescence, 48 h, basal (AID 1163); conditions: 3T3-L1 adipocytes viability, higher = more signal; further: test concentration not given here
# [13] = HepG2 cell viability effects, profiling panel, calcein-AM fluorescence, 48 h, basal (AID 1164); conditions: higher = more signal; further: test concentration not given here
# [14] = MM1S cell viability effects, profiling panel, calcein-AM fluorescence, 48 h, basal (AID 1165); conditions: higher = more signal;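 further: viability of MM1S multiple myeloma cells under basal unstimulated conditions; test concentration not given here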
# [15] = basal RPMI8226 viability, no added stimulus, profiling panel, cell-based, calcein-AM fluorescence, 48 h, PK04 Diversity Set (AID 1166); conditions: RPMI8226 myeloma viability, higher = more signal;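 further: cells grown under basal conditions without added stimulus; test concentration not given here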
# [16] = basal HepG2 mitochondrial membrane potential changes, profiling panel, cell-based, JC-1 fluorescence, 24 h, 100 nL compound (AID 1167); conditions: higher = more signal; further: test concentration not given here
# [17] = basal 3T3-L1 adipocyte mitochondrial potential changes, profiling panel, cell-based, JC-1 fluorescence, 3T3-L1 adipocytes, 24 h, 100 nL compound (AID 1168); conditions: JC-1 mitochondrial fluorescence, higher = more signal, called active from +8 up or from −8 down; further: test concentration not given here
# [18] = basal RPMI8226 mitochondrial membrane potential changes, profiling panel, cell-based, JC-1 fluorescence, 24 h, 100 nL compound (AID 1169); conditions: RPMI8226 myeloma, JC-1 mitochondrial potential fluorescence, higher = more signal; further: test concentration not given here
# [19] = basal MM1S mitochondrial membrane potential changes, profiling panel, cell-based, JC-1 fluorescence, 24 h, 100 nL compound (AID 1170); conditions: higher = more signal; further: test concentration not given here
# [20] = A549 lung cancer cell viability effects, profiling panel, resazurin fluorescence, 24 h, PK04 Diversity Set (AID 1171); conditions: higher = more signal, called active from +8 up or from −8 down; further: test concentration not given here
# Chain of NADPH oxidase 2 (Homo sapiens) (P04839 whole entry, looked up): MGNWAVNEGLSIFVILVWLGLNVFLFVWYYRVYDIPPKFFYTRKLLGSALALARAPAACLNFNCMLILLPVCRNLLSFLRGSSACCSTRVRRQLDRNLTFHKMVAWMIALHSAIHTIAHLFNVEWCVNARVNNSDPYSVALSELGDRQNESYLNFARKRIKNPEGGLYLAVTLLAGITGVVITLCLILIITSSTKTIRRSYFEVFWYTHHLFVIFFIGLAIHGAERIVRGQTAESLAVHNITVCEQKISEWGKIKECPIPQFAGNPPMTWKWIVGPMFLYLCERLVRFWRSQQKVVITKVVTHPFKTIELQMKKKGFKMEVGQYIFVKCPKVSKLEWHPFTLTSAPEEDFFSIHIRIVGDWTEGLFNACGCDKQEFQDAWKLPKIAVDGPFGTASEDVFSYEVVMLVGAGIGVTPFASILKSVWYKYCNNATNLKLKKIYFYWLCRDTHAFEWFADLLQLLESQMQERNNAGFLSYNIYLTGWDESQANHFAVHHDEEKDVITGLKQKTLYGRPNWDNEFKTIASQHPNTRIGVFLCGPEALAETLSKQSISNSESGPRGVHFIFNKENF
# Chain of NADPH oxidase 5 (Homo sapiens) (Q96PH1 whole entry, looked up): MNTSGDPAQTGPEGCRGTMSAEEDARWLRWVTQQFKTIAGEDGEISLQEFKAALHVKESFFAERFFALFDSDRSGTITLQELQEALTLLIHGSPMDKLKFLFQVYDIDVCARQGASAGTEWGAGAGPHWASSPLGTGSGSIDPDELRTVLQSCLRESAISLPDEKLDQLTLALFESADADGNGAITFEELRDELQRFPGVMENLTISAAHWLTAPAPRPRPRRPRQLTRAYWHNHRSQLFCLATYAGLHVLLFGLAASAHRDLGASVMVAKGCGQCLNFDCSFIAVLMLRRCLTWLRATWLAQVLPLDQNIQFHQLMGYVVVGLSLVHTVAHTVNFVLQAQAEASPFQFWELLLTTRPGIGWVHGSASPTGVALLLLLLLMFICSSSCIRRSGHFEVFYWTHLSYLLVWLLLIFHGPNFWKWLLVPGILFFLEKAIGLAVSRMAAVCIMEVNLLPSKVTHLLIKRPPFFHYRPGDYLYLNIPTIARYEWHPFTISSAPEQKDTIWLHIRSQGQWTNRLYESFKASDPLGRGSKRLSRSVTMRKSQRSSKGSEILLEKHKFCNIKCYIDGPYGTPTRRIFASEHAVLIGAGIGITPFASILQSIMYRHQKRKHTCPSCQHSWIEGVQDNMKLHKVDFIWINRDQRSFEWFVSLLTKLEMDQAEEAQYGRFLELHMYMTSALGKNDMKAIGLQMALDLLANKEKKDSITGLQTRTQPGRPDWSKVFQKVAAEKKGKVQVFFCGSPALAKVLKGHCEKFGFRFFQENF
# Chain of NADPH oxidase 4 (Homo sapiens) (Q9NPH5 whole entry, looked up): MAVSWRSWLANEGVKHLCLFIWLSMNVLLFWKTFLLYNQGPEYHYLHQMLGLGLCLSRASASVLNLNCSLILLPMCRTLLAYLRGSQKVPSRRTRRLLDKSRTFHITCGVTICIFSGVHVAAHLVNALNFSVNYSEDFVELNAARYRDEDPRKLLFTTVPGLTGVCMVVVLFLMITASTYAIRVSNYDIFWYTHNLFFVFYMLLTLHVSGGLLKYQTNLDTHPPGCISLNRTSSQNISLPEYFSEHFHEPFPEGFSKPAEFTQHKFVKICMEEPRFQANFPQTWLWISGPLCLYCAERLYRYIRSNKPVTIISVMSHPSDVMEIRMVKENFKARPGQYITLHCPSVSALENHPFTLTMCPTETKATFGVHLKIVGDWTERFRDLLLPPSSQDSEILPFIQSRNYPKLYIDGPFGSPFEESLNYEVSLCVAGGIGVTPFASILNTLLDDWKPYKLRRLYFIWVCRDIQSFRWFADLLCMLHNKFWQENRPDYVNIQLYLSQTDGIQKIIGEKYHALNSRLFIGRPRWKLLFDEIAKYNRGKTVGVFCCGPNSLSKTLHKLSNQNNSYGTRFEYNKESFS
SMILES,z-score [1],composite z-score [2],z-score [3],z-score [4],z-score [5],z-score [6],z-score [7],z-score [8],z-score [9],z-score [10],z-score [11],z-score [12],z-score [13],z-score [14],z-score [15],z-score [16],z-score [17],z-score [18],z-score [19],z-score [20]
Cc1ccc(S[C@]2(C(=O)NCC(C)C)CC(=O)N(Cc3cc(C(F)(F)F)cc(C(F)(F)F)c3)[C@@H]2c2ccc(CO)cc2)cc1,-0.687 (inactive),0.2,1.3 (inactive),0.596 (inactive),0.664 (inactive),0.13 (inactive),-0.0958,1.73 (inactive),0.823 (inactive),-0.188,-0.174,0.518,-0.527,-0.741,-0.744,-0.444,-0.612 (inactive),0.244,-0.133,-0.0187 (inactive)
CN(C)CCCCNC(=O)[C@@H]1C[C@@H]2C(=O)N[C@@H](CCCCN)C(=O)N2[C@@H]1c1ccc(O)cc1,0.928 (inactive),0.129,1.93 (inactive),1.43 (inactive),-0.079 (inactive),1.16 (inactive),0.297,1.42 (inactive),1.28 (inactive),0.81,0.48,-1.51,0.377,-0.388,0.473,-1.58,0.627 (inactive),-0.836,-1.29,0.0719 (inactive)
COc1ccc(C(O)C2C=CC3C(=O)N(C)C(=O)C3N2N(c2ccccc2)c2ccccc2)c2ccccc12 (stereo not given),-1.24 (inactive),0.407,1.24 (inactive),1.4 (inactive),0.39 (inactive),1.32 (inactive),-1.19,-0.549 (inactive),-0.247 (inactive),-0.716,-0.303,-1.6,0.943,0.149,0.2,-0.979,-0.14 (inactive),0.545,-0.67,-0.738 (inactive)
[N-]=[N+]=NCc1ccccc1[C@H]1OC(c2ccc(OCCCO)cc2)=N[C@@]1(Cc1ccccc1)C(=O)N1CCCCC1,0.796 (inactive),0.0331,28.4 (active),23.2 (active),1.75 (inactive),1.77 (inactive),1.3,-3.54 (inactive),-0.919 (inactive),-1.28,0.562,-0.359,0.505,-0.085,-0.909,0.732,-0.677 (inactive),-0.931,-0.854,0.151 (inactive)
COc1ccc(C(=O)Nc2ccc(CN3C(=O)[C@]4(O[C@H](CC(=O)N5CCC[C@H]5CO)[C@@H]([Si](C)(C)c5ccc(OC)cc5)[C@@H]4C)c4ccccc43)cc2)cc1,-0.951 (inactive),0.385,7.69 (inactive),1.45 (inactive),-0.749 (inactive),0.598 (inactive),0.424,2.62 (inactive),1.45 (inactive),4.87,-1.14,0.362,-4.53,-2.83,-4.35,-2.48,-0.0307 (inactive),-1.09,-2.1,-1.98 (inactive)
C=CCNC(=O)[C@H]1[C@@H]2C(=O)O[C@@H](c3ccccc3)[C@@H](c3ccccc3)N2[C@@H](c2ccc(OCCO)cc2)[C@]12C(=O)Nc1ccc(C#CCC(C(=O)OC)C(=O)OC)cc12,-0.283 (inactive),0.128,3.01 (inactive),0.664 (inactive),-0.291 (inactive),0.117 (inactive),-0.602,1.48 (inactive),1.21 (inactive),0.45,-0.505,0.208,0.349,-1.46,-3.36,-0.232,0.97 (inactive),-0.817,-1.12,0.149 (inactive)
C=CC[C@]12N=C(c3ccc(OCCCO)cc3)O[C@H]1c1ccccc1N(CCS(=O)(=O)c1ccccc1)C2=O,-0.913 (inactive),0.204,31.2 (active),28 (active),2.35 (inactive),7.99 (inactive),0.852,-2.24 (inactive),0.939 (inactive),-2.12,0.289,0.839,0.324,-1.68,-0.916,0.134,1.73 (inactive),-1.01,-1.25,-1.02 (inactive)
C=CCN1C(=O)[C@]2(O[C@H](CCO)[C@@H]([Si](C)(C)c3ccc(OC)cc3)[C@@H]2C)c2cc(N(C=O)c3ccccc3)ccc21,0.35 (inactive),0.0774,9.23 (active),3.66 (inactive),-0.452 (inactive),2.29 (inactive),1.53,0.474 (inactive),0.446 (inactive),0.327,-3.81,0.532,-4.8,-3.05,-4.39,-1.98,-0.422 (inactive),-0.993,-2.23,-5.28 (inactive)
O=C1[C@H]2C=C(Br)[C@H](C[C@@H]2OCCCCCCO)[C@@]12CO2,-1.69 (inactive),-0.101,1.53 (inactive),0.318 (inactive),1.2 (inactive),0.501 (inactive),-0.276,0.486 (inactive),0.633 (inactive),-0.292,-0.141,-0.572,-0.339,-1.04,0.206,-1.59,-0.253 (inactive),-0.601,-0.0629,-0.247 (inactive)
NCCCCCCNC(=O)[C@H]1C[C@H]2C(=O)N[C@@H](Cc3ccccc3)C(=O)N2[C@H]1c1cccc(OCCO)c1,0.921 (inactive),-0.141,5 (inactive),0.944 (inactive),2.3 (inactive),0.472 (inactive),-0.147,0.997 (inactive),0.736 (inactive),0.392,0.516,0.454,-0.378,0.456,0.112,-0.215,0.896 (inactive),-0.802,-0.531,1.21 (inactive)
COCCOC(=O)N1C(=O)[C@@]2(c3cc(C#CC4(O)CCCCCC4)ccc31)[C@H](c1ccccc1OCCO)N1[C@H](c3ccccc3)[C@H](c3ccccc3)OC(=O)[C@H]1[C@@H]2C(=O)N1CCc2cc(OC)c(OC)cc2C1,0.109 (inactive),0.379,2.53 (inactive),0.888 (inactive),0.467 (inactive),0.773 (inactive),0.495,1.25 (inactive),0.534 (inactive),1.82,-0.329,0.346,-0.011,-0.889,-1.76,-0.0229,0.0348 (inactive),-0.686,-1.14,0.512 (inactive)
CCOc1cc(C(O)C2C=CC3C(=O)N(c4ccccc4)C(=O)C3N2Nc2ccc(C(C)C)cc2)ccc1O (stereo not given),-1.97 (inactive),0.469,11.5 (active),1.8 (inactive),1.74 (inactive),1.42 (inactive),-0.729,-3.06 (inactive),-4.82 (inactive),-5.07,-0.65,-0.538,-0.159,-2.67,-1.16,-1.66,-0.457 (inactive),0.41,-0.19,-0.866 (inactive)
CC(C)NC(=O)[C@@H]1c2ccccc2C(=O)N(C(C)C)[C@H]1c1ccc(CO)cc1,1.17 (inactive),-0.228,3.85 (inactive),1.18 (inactive),0.151 (inactive),0.207 (inactive),0.0843,0.274 (inactive),0.614 (inactive),0.964,0.772,0.0383,1.8,0.333,0.947,1.59,-0.423 (inactive),-0.104,-0.952,0.842 (inactive)
[N-]=[N+]=Nc1ccccc1[C@H]1OC(c2ccc(OCCCO)cc2)=N[C@@]1(Cc1ccccc1)C(=O)N1CCOCC1,-0.388 (inactive),0.342,30.8 (active),30.6 (active),2.96 (inactive),9.58 (active),-0.0055,-1.29 (inactive),1.27 (inactive),1.13,-1.59,0.539,-1.12,-2.4,-3.94,-0.273,0.598 (inactive),-1.09,-2.67,-2.74 (inactive)
O=C1C2C=CC(C(O)COCc3ccccc3)N(Nc3ccc([N+](=O)[O-])cc3)C2C(=O)N1c1ccccc1 (stereo not given),0.383 (inactive),0.447,9.2 (active),0.581 (inactive),-0.214 (inactive),-0.809 (inactive),0.213,-0.51 (inactive),-0.338 (inactive),0.629,-0.26,0.619,-0.617,-0.105,-0.0326,-1.26,-1.67 (inactive),-0.25,-1.01,0.315 (inactive)
C=CC[C@]1(C(=O)N2CCOCC2)N=C(c2ccc(OCCCO)cc2)O[C@H]1c1ccccc1N=[N+]=[N-],0.65 (inactive),0.448,33.6 (active),29.5 (active),3.29 (inactive),7.61 (inactive),2.04,-1.82 (inactive),0.451 (inactive),-2.56,0.0797,0.816,-0.0586,-0.094,-1.8,1.23,1.17 (inactive),-0.733,-1.44,-0.441 (inactive)
